Only some compounds are listed: those with a hit (about 18% of all), similar ones and a draw of the others.
TDP1 cell CPT: DT40-hTDP1 cell growth loss with CPT; chicken DT40 Tdp1-/-;hTDP1 cells + 20 nM CPT, ATP luminescence, 48 h; Potency, µM (highest dose often 46.2 µM), actives largely listed as inhibitors; actives 12% (n = 420,000); AID 686979; further: nearly all actives have a fitted effect of over 55% in size
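Chicken DT40 Tdp1-/- cells stably complemented with human TDP1 were seeded at 400 cells/well in medium containing 20 nM camptothecin, exposed to pin-transferred compounds, and grown at 37 °C for at least 48 hr. Viability was read as ATP luminescence.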
Six1-Eya2 inh: Six1/Eya2 interaction inhibition. AlphaScreen GST-Six1/His-Eya2 binding, biochemical; active compounds read low. activity change, % (concentration not given with the values). AID 651725. actives 0.56% (n = 360,000); in the data active means activity change below about -65%; inconclusive means mostly about -30% to -63%
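Homogeneous AlphaScreen proximity assay pairing GST-Six1 with His-tagged Eya2 (added as 5X mix: 250 nM and 500 nM) in 50 mM Tris pH 8.0, 300 mM NaCl, 1 mM TCEP. Glutathione donor and nickel acceptor beads; 1 h, 37 °C, dark.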
CtBP-E1A blk: inhibitors of CtBP/E1A interaction | activity change, % (concentration not given with the values) | AID 651724 | AlphaScreen GST-E1A/His-CtBP binding, 1536-well; active compounds read low | actives 0.49% (n = 340,000); in the data active means activity change below about -65%; inconclusive means mostly about -30% to -63%
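Steps: dispense buffer (Tris pH 8.0, NaCl 300 mM, TCEP 1 mM, BSA, Tween 20); add 5X protein mix (GST-E1A, His-CtBP, 125 nM each); pin 23 nL compound; 2 h at 37 °C, dark; add 5X beads (50 ug/mL); 1 h; read.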
IL1B secr inh: inhibitors of inflammasome signaling (IL-1 beta secretion) | activity change, % at 57.5 µM | THP-1 LPS/ATP IL-1B secretion, AlphaLISA, 16 h; active compounds read low | actives 4.7% (n = 360,000); in the data active means activity change below about -50%; inconclusive means mostly about -30% to -49%
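THP-1 cells pretreated 1 hr with compounds (up to 57.5 uM final), then stimulated with LPS (250 ng/mL final) plus ATP (1.25 mM final); secreted IL-1B measured by AlphaLISA after 16 hr, decreased signal indicating inhibition.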
TDP1 block: TDP1 (human) enzyme inhibition; recombinant TDP1, AlphaScreen DNA substrate cleavage; Q9NUW8; Potency, µM (highest dose often 130 µM), actives largely listed as inhibitors; actives 0.28% (n = 350,000); further: nearly all actives have a fitted effect of over 40% in size
Target sequence (Q9NUW8 whole entry, looked up): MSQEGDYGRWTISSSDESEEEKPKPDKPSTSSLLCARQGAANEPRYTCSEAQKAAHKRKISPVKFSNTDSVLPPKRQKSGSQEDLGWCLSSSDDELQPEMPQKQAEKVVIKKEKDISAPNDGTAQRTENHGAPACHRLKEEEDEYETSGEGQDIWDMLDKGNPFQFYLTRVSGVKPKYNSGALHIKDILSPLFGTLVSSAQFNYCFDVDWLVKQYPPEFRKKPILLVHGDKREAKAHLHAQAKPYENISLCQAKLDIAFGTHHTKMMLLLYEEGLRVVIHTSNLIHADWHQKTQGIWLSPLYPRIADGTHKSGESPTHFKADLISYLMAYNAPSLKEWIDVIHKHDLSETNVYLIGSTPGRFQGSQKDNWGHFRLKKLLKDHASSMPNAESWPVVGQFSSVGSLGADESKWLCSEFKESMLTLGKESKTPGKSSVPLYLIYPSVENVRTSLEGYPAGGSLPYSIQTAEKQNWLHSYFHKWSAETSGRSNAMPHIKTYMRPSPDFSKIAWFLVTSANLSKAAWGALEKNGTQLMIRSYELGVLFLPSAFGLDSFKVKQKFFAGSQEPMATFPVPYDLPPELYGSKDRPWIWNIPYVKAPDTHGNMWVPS
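AlphaScreen read-out: signal falls as enzyme removes the 3' tyrosine-FITC from a 5'-biotinylated DNA oligo (15 nM, 5 min, RT). Enzyme was E. coli-made recombinant Tdp1 at 1 nM, exposed to compound for 15 min beforehand; beads 10 ug/ml, 10 min.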
TDP1 cell noCPT: qHTS for Inhibitors of human tyrosyl-DNA phosphodiesterase 1 (TDP1): qHTS in cells in absence of CPT. DT40 Tdp1-/- hTDP1 cells, no CPT, ATP luminescence, 48 h. Potency, µM (series often up to 46.2 µM), actives largely listed as inhibitors. actives 15% (n = 420,000). AID 686978, 2013; further: nearly all actives have a fitted effect of over 55% in size
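Growth of hTDP1-complemented DT40 Tdp1-knockout cells is measured by ATP luminescence after at least 48 hr compound exposure at 37 °C, with DMSO substituting for the 20 nM CPT used in the parallel screen.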
A number is an active result. Unless noted, the call rests on the fitted dose curve; in most records, active means well fitted curve in the direction sought with a large enough effect; inconclusive means small, poorly fitted or top-dose-only effect, or another doubt; inactive means no such curve, though single readings can be large; an effect the other way counts as inactive or inconclusive.

Screening Cn1c(=O)n(C)c2cc([N+](=O)[O-])c(N3CCN(S(=O)(=O)c4ccc(C(C)(C)C)cc4)CC3)cc21 returned TDP1 cell CPT 20.6µM, Six1-Eya2 inh inactive, CtBP-E1A blk inactive, IL1B secr inh inactive, TDP1 block inactive and TDP1 cell noCPT inconclusive.
Screening CCCCCCS(=O)[C@H]1CS(=O)(=O)C[C@@H]1S(=O)CCCCCC (some centres not stated) returned TDP1 cell CPT 23.1µM, Six1-Eya2 inh inactive, CtBP-E1A blk inactive, IL1B secr inh inactive, TDP1 block inactive and TDP1 cell noCPT inconclusive.
CCOc1ccc(NC(=O)C2CSC(c3ccncc3)=N2)cc1 (configuration not stated) was read as TDP1 cell CPT 23.1µM, Six1-Eya2 inh inactive, CtBP-E1A blk inactive, IL1B secr inh inactive, TDP1 block inactive and TDP1 cell noCPT inconclusive.
`Cc1ccc2nc(-c3ccccc3)nc(SC(C)C(=O)NCc3cccs3)c2c1` (configuration not stated) gave TDP1 block inactive.
Cc1c(NC(=O)CSc2nnc(N)s2)c(=O)n(-c2ccccc2)n1C was read as TDP1 cell CPT inactive, Six1-Eya2 inh inactive, CtBP-E1A blk inactive, IL1B secr inh inactive, TDP1 block inactive and TDP1 cell noCPT inactive.
`COc1ccc(N=C2S/C(=C\c3cc(C)n(C)c3C)C(=O)N2CC(C)C)cc1` gave TDP1 cell CPT inconclusive, Six1-Eya2 inh inconclusive, CtBP-E1A blk inactive, IL1B secr inh inactive, TDP1 block inactive and TDP1 cell noCPT 18.4µM.
`CCS(=O)(=O)Nc1ccc(C2=NN(C(=S)Nc3ccccc3)C(c3ccco3)C2)cc1` (configuration not stated) gave TDP1 cell CPT 16.4µM, Six1-Eya2 inh inactive, CtBP-E1A blk inactive, IL1B secr inh inactive, TDP1 block inactive and TDP1 cell noCPT 16.4µM.
Screening Cc1nc2ccccc2n1CC(=O)NC(C)C1CC2CCC1C2 (configuration not stated) returned TDP1 cell CPT 1.46µM, Six1-Eya2 inh inactive, CtBP-E1A blk inactive, IL1B secr inh inactive, TDP1 block inactive and TDP1 cell noCPT 0.92µM.
Screening O=c1oc2c(CN3CCCCCC3)c(O)ccc2cc1-c1nc2ccccc2[nH]1 returned TDP1 block inactive.
For COc1ccc(NC(=O)C2CCCN(C(=O)c3ccc(Cl)cc3)C2)cc1Cl (configuration not stated) the results were TDP1 cell CPT 20.6µM, Six1-Eya2 inh inactive, CtBP-E1A blk inactive, IL1B secr inh inconclusive, TDP1 block inactive and TDP1 cell noCPT 18.4µM.
Screening N=c1n(CCN2CCCCC2)c2ccccc2n1CC(O)c1cccc(Br)c1 (configuration not stated) returned TDP1 cell CPT 15µM, Six1-Eya2 inh inactive, CtBP-E1A blk inactive, IL1B secr inh inactive, TDP1 block inactive and TDP1 cell noCPT 16µM.
NS(=O)(=O)c1ccc(NCc2ccccc2OCc2ccccc2F)cc1 was read as TDP1 cell CPT inconclusive, Six1-Eya2 inh inactive, CtBP-E1A blk inactive, IL1B secr inh inactive, TDP1 block inactive and TDP1 cell noCPT inconclusive.
`CCC(NC(=O)c1ccccc1NC(=O)c1ccco1)C(=O)NNC(=O)c1ccc(OC)cc1` (configuration not stated) gave TDP1 cell CPT inactive, Six1-Eya2 inh inactive, CtBP-E1A blk inactive, IL1B secr inh -120.0, TDP1 block inactive and TDP1 cell noCPT inactive.
For COc1ccccc1N1CCN(C2CCCN(C(=O)c3ccnc4ccc(C)cc34)C2)CC1 (configuration not stated) the results were TDP1 cell CPT inactive, Six1-Eya2 inh inactive, CtBP-E1A blk inactive, IL1B secr inh inactive, TDP1 block inactive and TDP1 cell noCPT inactive.
Screening CCC(=O)Nc1nc(C)c(-c2csc(Nc3cccc(O)c3)n2)s1 returned TDP1 cell CPT 6.5µM, Six1-Eya2 inh inactive, IL1B secr inh -75 and TDP1 cell noCPT 3.7µM.
For Cc1c(C)n(Cc2ccccc2)c2ncnc(Cl)c12 the results were TDP1 cell CPT 14.6µM, Six1-Eya2 inh inactive, CtBP-E1A blk inactive, IL1B secr inh inactive and TDP1 cell noCPT 3.66µM.
`Cc1ccc(S(=O)(=O)N(C)CC(O)Cn2c3ccccc3c3ccccc32)cc1` (configuration not stated) gave TDP1 cell CPT inconclusive, Six1-Eya2 inh inactive, CtBP-E1A blk inactive, IL1B secr inh inactive, TDP1 block inactive and TDP1 cell noCPT inconclusive.
Cc1ccc(S(=O)(=O)Nc2nc3ccccc3nc2N2CCN(c3ccccc3F)CC2)cc1 was read as TDP1 cell CPT inactive, Six1-Eya2 inh inactive, CtBP-E1A blk inactive, IL1B secr inh inactive, TDP1 block inactive and TDP1 cell noCPT inactive.
`Cc1ccc(S(=O)(=O)NCC(=O)Nc2ccc(C(F)(F)F)cc2)cc1` gave TDP1 cell CPT inconclusive, Six1-Eya2 inh inactive, CtBP-E1A blk inactive, IL1B secr inh inactive, TDP1 block inactive and TDP1 cell noCPT inconclusive.
Screening C=CCn1c(SCc2ccc(C#N)cc2)nnc1-c1cccc(OC)c1 returned TDP1 cell CPT inconclusive, Six1-Eya2 inh inactive, CtBP-E1A blk inactive, IL1B secr inh inactive, TDP1 block inactive and TDP1 cell noCPT inconclusive.
`O=C(NCCCNC(=O)c1cc(Cl)ccc1Cl)c1cnccn1` gave TDP1 cell CPT inactive, Six1-Eya2 inh inactive, CtBP-E1A blk inactive, IL1B secr inh inactive and TDP1 cell noCPT inactive.
For NC(=O)C1CCN(C(=O)CSc2ncccn2)CC1 the results were TDP1 cell CPT inactive, Six1-Eya2 inh inactive, CtBP-E1A blk inactive, IL1B secr inh inactive, TDP1 block inactive and TDP1 cell noCPT inactive.
c1ccc(N2CCN(c3ccc4nncn4n3)CC2)nc1 was read as TDP1 cell CPT inactive, Six1-Eya2 inh inactive, CtBP-E1A blk inactive, IL1B secr inh inactive, TDP1 block inactive and TDP1 cell noCPT inactive.
For CCOC(=O)C(=O)c1c(-c2ccc(C)cc2)nc2ccccn12 the results were TDP1 cell CPT 23µM, Six1-Eya2 inh inactive, CtBP-E1A blk inactive, IL1B secr inh inactive, TDP1 block inactive and TDP1 cell noCPT inconclusive.
For CCOC(=O)c1c(NC(=O)CSc2nc3ccccc3s2)sc(C)c1C the results were TDP1 cell CPT 16.4µM, Six1-Eya2 inh inactive, CtBP-E1A blk inactive, IL1B secr inh inactive, TDP1 block inactive and TDP1 cell noCPT inconclusive.
`CCOc1cc(CNc2ccc(O)cc2)ccc1OCc1ccc(Cl)cc1Cl` gave TDP1 cell CPT 14.6µM, Six1-Eya2 inh inactive, CtBP-E1A blk inconclusive, IL1B secr inh -106.3, TDP1 block inactive and TDP1 cell noCPT 14.6µM.
Screening COc1cccc(N2CCN(C(=O)C3CCC(=O)N(C4CCCCCC4)C3)CC2)c1 (configuration not stated) returned TDP1 cell CPT 15µM, Six1-Eya2 inh inactive, CtBP-E1A blk inactive, IL1B secr inh inactive, TDP1 block inactive and TDP1 cell noCPT 18µM.

High-throughput results deposited in PubChem by National Center for Advancing Translational Sciences (NCATS).
